PubChem BioAssay AID1209 (Sanford-Burnham Center for Chemical Genomics, 2008)
The campaign covered roughly 190,000 compounds. About 810 (0.43%) were called active. No stated cut-off is given here; in the data, active means inhibition above about 50%; inactive means the rest. What follows is part of a selection rich in actives, with near analogues and random picks from the rest.

biological target: Mannose-6-phosphate isomerase (Homo sapiens) (UniProt P34949); assay: MPI enzyme activity inhibition – biochemical, fluorescence intensity, coupled assay, primary screen (AID 1209); conditions: purified PMI enzyme, at 20 µM, stronger effect = higher value;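 further: plate controls were DMSO vehicle for no effect and wells lacking substrate for full effect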
Sequence (P34949 whole entry, looked up): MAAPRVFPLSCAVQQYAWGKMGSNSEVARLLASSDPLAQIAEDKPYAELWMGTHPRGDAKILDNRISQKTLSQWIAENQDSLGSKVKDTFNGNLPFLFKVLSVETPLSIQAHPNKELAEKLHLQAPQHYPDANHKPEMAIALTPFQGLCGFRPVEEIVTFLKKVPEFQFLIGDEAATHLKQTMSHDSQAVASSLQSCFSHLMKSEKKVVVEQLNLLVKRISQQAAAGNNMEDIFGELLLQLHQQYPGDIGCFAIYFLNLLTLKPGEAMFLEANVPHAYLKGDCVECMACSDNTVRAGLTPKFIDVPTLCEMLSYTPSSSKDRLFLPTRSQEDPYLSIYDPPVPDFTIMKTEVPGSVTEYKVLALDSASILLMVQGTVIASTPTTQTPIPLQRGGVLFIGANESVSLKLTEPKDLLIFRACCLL

Row | SMILES | inhibition
1 | CCOc1ncccc1C(=O)Nc1nc(SC)ns1 | -7% (inactive)
2 | CCOC(=O)/C(C(=O)Nc1ccccc1Cl)=C1/NC(C)(C)Cc2ccccc21 | 18.6% (inactive)
3 | COc1cc2nc(NC(=O)c3ccc(Cl)cc3)[nH]c(=O)c2cc1OC | 25.5% (inactive)
4 | CCN1CCN(c2nc3ccccc3nc2C(C#N)C(=O)OCc2ccccc2)CC1 (centres undefined) | 8.9% (inactive)
5 | COc1cccc(N(C(=O)Cn2nnc3ccccc32)C(C(=O)NCc2ccco2)c2cccnc2)c1 (centres undefined) | 1.5% (inactive)
6 | O=C(COC(=O)c1cccnc1Cl)NCC1CCCO1 (centres undefined) | -1.2% (inactive)
7 | O=C(CCNc1ccccc1)c1cccc([N+](=O)[O-])c1 | 56.8% (active)
8 | COc1ccccc1CNc1ccc(N2CCCCC2)cc1 | 67.3% (active)
9 | CCCCOc1ccc(/C=C/C(=O)NC2=Nc3ccccc3NC(C)=C2C(=O)OCC)cc1OC | 65.6% (active)
10 | O=C(CCNc1ccc(F)cc1)c1cccc([N+](=O)[O-])c1 | 47.5% (inactive)
11 | O=C1N2CCCc3cccc(c32)C12Nc1ccccc1S2 (centres undefined) | 22.1% (inactive)
12 | CN1/C(=C/c2cc[n+](C)c3ccccc23)C=Cc2ccccc21 | 70.7% (active)
13 | Cc1cc(SCC(=O)N/N=C/c2ccc(O)c(O)c2O)c(C)cc1Br | 79.9% (active)
14 | COc1cc(C(=O)NNC(=O)c2ccc(NC(C)=O)cc2)cc(OC)c1OC | -4.2% (inactive)
15 | CCOC(=O)Cc1cnc(N)s1 | 2.1% (inactive)
16 | COC(=O)C(C(C)=O)C1=C/C(=N\S(=O)(=O)c2ccc(C)cc2)c2ccccc2C1=O (centres undefined) | 22.1% (inactive)
17 | CCC1C(=O)N(C)CCc2ccccc21 (centres undefined) | -5.7% (inactive)
18 | CN(C)NC(=S)Nc1ccc2nc(-c3ccccn3)c(-c3ccccn3)nc2c1 | -8.4% (inactive)
19 | O=C(c1cccnc1)N1CCN(c2ccc(Cl)cc2)CC1 | -6.6% (inactive)
20 | CCCCNC(=S)Nc1cccc2cnccc12 | 5.6% (inactive)
21 | Cc1cccc(N2C(=O)SC(SC(=Nc3ccccc3)Nc3ccccc3)C2=O)c1 (centres undefined) | 52.5% (active)
22 | COc1ccc(OCC(=O)N/N=C(\C)c2cc3ccccc3o2)cc1 | 4.9% (inactive)
23 | CO[C@H]1C=CO[C@@]2(C)Oc3c(C)c(O)c4c(O)c(c5c(nc6cc(C)ccn65)c4c3C2=O)NC(=O)C(C)=CC=C[C@H](C)[C@H](O)[C@@H](C)[C@@H](O)[C@@H](C)[C@H](OC(C)=O)[C@@H]1C | 13.9% (inactive)
24 | Fc1ccc(N=c2ssnc2Cl)c(F)c1 | 80.9% (active)
25 | Cc1ccccc1-c1nnc(NC(=O)c2cc3ccccc3oc2=O)s1 | -1.2% (inactive)
26 | CCc1ccc(S(=O)(=O)/N=C2/C=C(Sc3ncn[nH]3)C(=O)c3ccccc32)cc1 | 98.8% (active)

Row | SMILES | inhibition
27 | O=C(NCc1cccs1)c1cccc(Nc2nc3ccc(Br)cc3[nH]2)c1 | 15.4% (inactive)
28 | O=C1c2ccccc2C(=O)N1CCc1c[nH]c2ccc(O)cc12 | 22.1% (inactive)
29 | CN(CCO)c1cc(N2CCCCC2)c2nonc2c1[N+](=O)[O-] | -0.9% (inactive)
30 | COc1cc(/C=C2\SC(=S)NC2=O)ccc1OS(=O)(=O)c1ccccc1 | 29.8% (inactive)
31 | O=C1C[C@@H](c2ccc(O)cc2)Oc2cc(O)cc(O)c21 | 10.6% (inactive)
32 | O=C(CSc1nnc(-c2ccccc2F)o1)OCc1ccccc1 | -0.7% (inactive)
33 | CC1=C(C(=O)Nc2ccccc2)C(c2cccc([N+](=O)[O-])c2)Nc2nc3ccccc3n21 (centres undefined) | 6.9% (inactive)
34 | CCOC(=O)c1sc(NC(=O)CSc2nnc(Cc3ccccc3)o2)c(C(=O)OCC)c1C | 4.9% (inactive)
35 | COc1cnn(C(C)(C)C)c(=O)c1Cl | -0.3% (inactive)
36 | Cc1csc(NC(=O)c2cc(C)oc2C)n1 | -8.4% (inactive)
37 | Cc1ccc(CN2CCN(/N=C/c3cccnc3)CC2)cc1 | 17.9% (inactive)
38 | O=C(C1CCN(S(=O)(=O)c2cccc3cccnc23)CC1)N1CCN(c2ccccc2)CC1 | 13.6% (inactive)
39 | COc1cc(/C=C(\NC(=O)c2ccccc2)C(=O)Nc2cccc(O)c2)c([N+](=O)[O-])cc1OC | 9.6% (inactive)
40 | S=c1[nH]nc(-c2cccnc2)o1 | -18.4% (inactive)
41 | Cc1ccc(SCc2cn3cccnc3n2)cc1 | 12.5% (inactive)
42 | COc1ccc(/C=N/NC(=S)SC)cc1OC | 12.8% (inactive)
43 | CC(C)(C)NC(=O)COc1ccc(CNc2ccc3[nH]c(=O)[nH]c3c2)cc1 | 62.2% (active)
44 | Cc1snc(SCC(=O)c2ccc(F)cc2)c1C#N | -11.6% (inactive)
45 | CC(C)CCNC(=O)Cc1ccc(Nc2nc(=S)[nH]c3ccccc23)cc1 | 51.6% (active)
46 | O=c1c(O)c(-c2ccc(O)cc2O)oc2cc(O)cc(O)c12 | -15.2% (inactive)
47 | CCCCn1c(-c2ccco2)n[nH]c1=S | 5.8% (inactive)
48 | COC(=O)C1CCN(C(=O)c2ccc(SC)cc2OC)CC1 | 6.4% (inactive)
49 | Cc1nn(-c2ccccc2)c(Cl)c1C(=O)Nc1ccc(N2CCOCC2)cc1 | -17.1% (inactive)
50 | COCCCn1c(-c2ccco2)nc2ccccc2c1=O | -0.1% (inactive)
51 | CCOC(=O)c1sc(NC(=O)CSc2n[nH]c(-c3ccncc3)n2)c(C#N)c1C | -4.9% (inactive)
52 | CNCCCNC(=O)c1ccc(/C=N/O)nc1 | -9.8% (inactive)

Row | SMILES | inhibition
53 | CC(Sc1nnc(COc2ccc([N+](=O)[O-])cc2)n1C)C(=O)O (centres undefined) | 0.2% (inactive)
54 | C[C@@H]1C=C(C(=O)O)O[C@H](OCc2ccc(CO)cc2)C1 | 6% (inactive)
55 | CC(=O)N1CCN(C(=S)c2ccc(-c3ccc(Cl)cc3)o2)CC1 | 63.9% (active)
56 | CCCN(CC1CC1)c1nc(N)c2c(N)nc(OC)cc2c1C#N | 47.8% (inactive)
57 | COC(=O)c1c(-c2ccc(C)cc2)csc1NC(=O)C1CC=CCC1C(=O)O (centres undefined) | 7.7% (inactive)
58 | O=C(CCN1CCN(c2ccccc2)CC1)N/N=C/c1ccccc1O | -8.5% (inactive)
59 | O=C(CCN1CCOCC1)c1ccc(Br)cc1 | 60.4% (active)
60 | CC1CCCN(CCOc2ccc(Br)cc2)C1 (centres undefined) | -8.8% (inactive)
61 | Cc1ccc(-c2nc(N)sc2C)cc1 | -11% (inactive)
62 | O=c1[nH][nH]c(-c2ccccc2)c1C=Nc1ccc(Cl)cc1 | -4.3% (inactive)
63 | CN(C)c1ccc(C(=S)NCc2ccco2)cc1 | 50.7% (active)
64 | CSc1cccc(NC(=O)/C=C/c2ccccc2)c1 | 10.8% (inactive)
65 | Cc1nn(-c2ccccn2)c2c1-c1nc(N)ncc1CC2 | 4.1% (inactive)
66 | NC(=S)Nn1c(CCC(=O)O)ccc1-c1ccccc1 | 14.4% (inactive)
67 | O=[N+]([O-])c1cccc(-c2cn(-c3ccccc3)c(=S)[nH]2)c1 | -9.5% (inactive)
68 | O=c1[nH]c2ccccc2c(O)c1O | 71.8% (active)
69 | CCOc1ccccc1OCc1nn2c(COc3ccccc3)nnc2s1 | 45.2% (inactive)
70 | O=C(Nc1ccc(F)cc1)c1ccc(Cn2cnnn2)cc1 | -9.3% (inactive)
71 | CCOc1cc(/C=N/O)ccc1OCc1ccc(F)cc1 | -0.3% (inactive)
72 | COc1cc(C(=O)O)nc2ccccc12 | 26.7% (inactive)
73 | FC(F)(F)c1cc(-c2ccc(Cl)cc2)nc2ncnn12 | -7.2% (inactive)
74 | Cc1ccc(N/C=C/C(=O)c2sc(-c3ccccc3)nc2C)cc1 | 14.3% (inactive)
75 | S=C(N/N=C/c1ccccc1Cl)Nc1ccccc1 | 12.3% (inactive)
76 | Cc1ccc(S(=O)(=O)CCC(=O)Nc2ccc(F)cc2)cc1 | 6.5% (inactive)
77 | CC(C)Cc1nnc(NC(=O)CS(=O)(=O)Cc2ccccc2)s1 | -0.2% (inactive)
78 | COc1cc(N)c(Cl)cc1Cl | -7.9% (inactive)

Row | SMILES | inhibition
79 | Cc1ccc(-n2c(C)n[nH]c2=S)cc1 | 11.4% (inactive)
80 | Cc1oc2cc(O)ccc2c(=O)c1Oc1ccccc1 | 9.2% (inactive)
81 | O=C(CSc1nc2c(sc3ccccc32)c(=O)n1Cc1ccccc1)NCC1CCCO1 (centres undefined) | 15.3% (inactive)
82 | Cc1noc(C)c1COC(=O)CNC(=O)c1ccc(Cl)cc1 | -4.1% (inactive)
83 | Cc1ccccc1C(=O)NCCc1nnc(SCC(=O)Nc2nc(-c3ccccc3)cs2)n1C | -0.8% (inactive)
84 | CN1C(=O)/C(=C\C=C2/CCCN2C)N(C)C1=S | 53.2% (active)
85 | COc1ccc2c(c1)-c1nc(/N=C/c3cccc(OC)c3O)sc1CC2 | 65.8% (active)
86 | CCOC(=O)c1cc2n(c1/N=C/N(C)C)-c1ccccc1C2=O | 55.7% (active)
87 | CC(=O)Nc1ccc(S(=O)(=O)Nc2ccc(C)c([N+](=O)[O-])c2)cc1 | 114% (active)
88 | O=C(CCN1CCN(c2ccccc2F)CC1)c1ccc(Br)cc1 | 59.8% (active)
89 | O=C(c1cccnc1)N1N=C(C2CCCCC2)CC1(O)C(F)(F)F (centres undefined) | -7.1% (inactive)
90 | Cc1cccc(NC(=O)C2CCN(S(=O)(=O)c3c(C)nn(C)c3C)CC2)n1 | 8.4% (inactive)
91 | CC1OC(OCC2OC(Oc3c(-c4ccc(O)cc4)oc4cc(O)cc(O)c4c3=O)C(O)C(O)C2O)C(O)C(O)C1O (centres undefined) | 4.8% (inactive)
92 | O=C(O)CC1S/C(=N/N=C/c2ccc(-c3ccccc3[N+](=O)[O-])o2)NC1=O (centres undefined) | 68.4% (active)
93 | CN(C)CCCN(C(=O)c1cc2ccccc2oc1=O)c1nc2c(F)cccc2s1 | 7.5% (inactive)
94 | Cc1ccc(-c2nnc(-c3ccccc3)c(-c3ccccc3)n2)cc1 | 8.3% (inactive)
95 | COc1ccc(-c2nc(N)n[nH]2)cc1OC | 2.2% (inactive)
96 | Cc1cc(N)n(-c2ccccc2C)n1 | 11.2% (inactive)
97 | S=C(Nc1ccc(Cl)cc1)Nc1ccc2cn[nH]c2c1 | 23.6% (inactive)
98 | COc1ccc2c(C)c(Cc3ccccc3)c(=O)oc2c1OC | 0.7% (inactive)
99 | CCCOC(=O)c1ccc(Nc2nc(C)cc(=O)[nH]2)cc1 | 1.7% (inactive)
100 | COc1ccc(NS(=O)(=O)c2ccc(N3CCOCC3)c(NC(=O)C(C)C)c2)cc1 | -20% (inactive)
101 | O=[N+]([O-])c1ccc(Cl)c(/C=N/NC(=S)Nc2ccccc2)c1 | 66.2% (active)
102 | O=C(Cc1ccc([N+](=O)[O-])cc1)Nc1cccc(C(F)(F)F)c1 | 23.4% (inactive)
103 | N/C(=N/O)c1nc(N2CCCCC2)nc(N2CCCCC2)n1 | 2.2% (inactive)
104 | O=C(NCC(c1ccco1)N1CCN(c2ccccc2F)CC1)OCc1ccccc1 (centres undefined) | 18% (inactive)
